Data published in PubChem BioAssay AID2242 (National Center for Advancing Translational Sciences (NCATS), 2010).
About 720 (0.36%) of roughly 200,000 compounds were called active. Roughly 8% stayed inconclusive and do not appear here. The call rests on the fitted dose curve; in most records, active means well fitted activation curve with a large enough effect; inconclusive means small, poorly fitted or top-dose-only effect, or effect the other way, or another doubt; inactive means flat fitted curve, though single readings scatter. The list shows a part of the results.

What follows are compounds tested against Lysosomal alpha-glucosidase (Homo sapiens) (UniProt P10253) (assay: qHTS Assay for Activators of Human alpha-Glucosidase as a Potential Chaperone Treatment of Pompe Disease). Conditions: purified enzyme, 4-MU-alpha-glucoside fluorescence, 20 min; series mostly up to 76.9 µM.
How it was run: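 Compounds titrated up to 77 uM against 4 nM enzyme and 400 uM methylumbelliferyl substrate at room temperature, 20 min, pH 5.0. Basic stop, then 4-methylumbelliferone fluorescence (365/440 nm) normalized to no-enzyme and enzyme controls; Hill-equation AC50.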
Further: nearly all actives have a fitted effect of over 80% in size.
Potency means the concentration at half of the fitted maximal effect.

Potency, active:
CC(C)CN(Cc1c(O)ccc2c3c(c(=O)oc12)CCC3)CC(C)C 31.6 µM, Cc1c(Cc2ccccc2)c(=O)oc2c(CN(C)C)c(O)c(Cl)cc12 35.5 µM, Cc1csc(NC(=O)c2ccccc2O)n1 39.8 µM, CCSc1nnc(-c2cc3c(s2)-c2ccccc2CC3)o1 31.6 µM, O=C(c1ccco1)N1CCN(C/C=C/c2ccccc2)CC1 17.8 µM, CC1C2=C(CC(C)(C)CC2=O)NC2=C1C(=O)CC(C)(C)C2 35.5 µM, Cc1ccc(Cc2c(C)c(C#N)c3[nH]c4ccccc4n3c2=O)cc1 35.5 µM, O=C(CN1C(=O)/C(=C\c2cccc(Cl)c2)Oc2ccccc21)N1CCN(c2ccccn2)CC1 3.98 µM, CCCCN(C)C(=O)CCC(=O)Nc1ccc2nc(N3CCOCC3)cc(C)c2c1 39.8 µM, COc1ccc2nc(N3CCOCC3)cc(C)c2c1 39.8 µM, CCCCCOC(=O)c1c(N)n(CCOC)c2nc3ccccc3nc12 35.5 µM, Cc1ccc(-c2cc(-c3ccccc3Cl)c(C#N)c(N)n2)o1 28.2 µM, CN1CCc2c(sc3c2C(=O)NC(c2ccco2)N3)C1 (stereo not drawn) 31.6 µM, CCOP(=O)(OCC)C(NC(=O)c1cccs1)C(F)(F)F (stereo not drawn) 31.6 µM, CCN(CC)Cc1c(O)ccc2c(C)c(CC(=O)OC)c(=O)oc12 35.5 µM, Cc1cc(C)n(-c2nc3ccccc3[nH]c2=O)n1 39.8 µM, CCCS(=O)(=O)n1nc(-c2ccc(Br)cc2)cc1N 39.8 µM, O=C(Nc1cccc(-c2cn3cccnc3n2)c1)c1ccco1 28.2 µM, CCN(CC)c1cc(C)c2cc(NC(=O)CNC(C)=O)ccc2n1 35.5 µM, CCN1CCCC1CNC(=O)c1ccc2c(=O)n(CCOC)c(=O)[nH]c2c1 (stereo not drawn) 31.6 µM, Cc1ccc2nc3c(cc(C#N)c(=O)n3CCN3CCOCC3)c(=O)n2c1 28.2 µM, CC(=O)Nc1ccc(C2=NN(c3ccccc3)C(c3cccs3)C2)cc1 (stereo not drawn) 28.2 µM, O=c1oc2cc(O)ccc2cc1-c1ccc(F)cc1 25.1 µM, Nc1c(C(=O)NCCN2CCOCC2)c2nc3ccccc3nc2n1-c1cccc(F)c1 35.5 µM, CCCCCn1c(=O)c(-c2nc3ccccc3[nH]2)c(O)c2ccccc21 39.8 µM, Cc1c(O)c(CN2CCCC2)cc2c3c(c(=O)oc12)CCC3 39.8 µM, Cc1cc(=O)[nH]c2cc(O)ccc12 35.5 µM, N#Cc1c(-c2cccc(Br)c2)cc(-c2ccco2)[nH]c1=O 39.8 µM, CCOC(=O)c1cc2c(=O)n3ccccc3nc2n(CCCOC)c1=NC(C)=O 35.5 µM, Cc1cc(=O)oc2cc3c(cc12)OCCN3 35.5 µM, CC(=O)Oc1cc2oc(=O)cc(C)c2cc1OC(C)=O 31.6 µM, CCOCCCn1c(=NC(C)=O)c(C#N)cc2c(=O)n3ccccc3nc21 31.6 µM, CC1OC(Oc2ccc3ccc(=O)oc3c2-c2c(O)ccc3cc(Oc4ccc5ccc(=O)oc5c4)c(=O)oc23)C(O)C(O)C1O (stereo not drawn) 39.8 µM, CCOc1ccc(C2C(C(=O)OC)=CN(CCOC)C=C2C(=O)OC)cc1 35.5 µM, Cc1[nH]nc2c1-c1nc3ccccc3nc1C(C)(C)C2 28.2 µM, C=CCNC(=O)c1c(N)n(-c2cccc(S(N)(=O)=O)c2)c2nc3ccccc3nc12 25.1 µM, CSc1cnc2c(=O)n(C)c(=O)[nH]c2n1 35.5 µM, CCN1CCN(Cc2c(O)c(Cl)cc3c(C)cc(=O)oc23)CC1 35.5 µM, CCCCCCc1cc2cc(C(=O)NCc3ccccc3)c(=N)oc2cc1O 35.5 µM, N#Cc1cc2ccccc2nc1N 39.8 µM, Cc1cccn2c(=O)c3cc(C#N)c(=O)n(CCCN4CCOCC4)c3nc12 35.5 µM, COc1ccc(-c2cc3ccc(OCc4nn[nH]n4)cc3oc2=O)cc1 35.5 µM, Nc1nc2nccc(-c3ccc(Cl)cc3)n2n1 22.4 µM, O=c1c(-c2nnc(SCc3ccc(Cl)c(Cl)c3)o2)cccn1Cc1ccccc1 35.5 µM, COc1ccccc1C1CN(c2ccc(F)cc2F)N=C1c1cccs1 (stereo not drawn) 28.2 µM, O=c1oc2cc(Oc3c([N+](=O)[O-])cc(C(F)(F)F)cc3[N+](=O)[O-])ccc2c2c1CCCC2 35.5 µM, O=c1oc2c(CN3CCOCC3)c(O)ccc2c2c1CCCC2 35.5 µM, Nc1nc2nc(-c3ccc(Cl)cc3)cc(C(F)(F)F)n2n1 31.6 µM, COC(=O)C1=CN(C)C=C(C(=O)OC)C1c1ccsc1 35.5 µM, CCCCCCc1cc2cc(S(=O)(=O)c3ccc(F)cc3)c(=O)oc2cc1O 31.6 µM, N#Cc1ccc2c(c1)nc1ccccn12 35.5 µM, O=c1oc2c(CN3CCOCC3)c(O)ccc2c2c1CCC2 25.1 µM, FC(F)(F)c1cc(-c2cccs2)nc2ncnn12 28.2 µM, Cc1cc(=O)oc2c(CN3CC(C)OC(C)C3)c(O)c(Cl)cc12 (stereo not drawn) 10 µM, CC(C)c1ccc2oc3nc(N)c(C(=O)O)cc3c(=O)c2c1 35.5 µM, O=c1c(-c2nnc(SCc3ccc(Cl)cc3Cl)o2)cccn1Cc1ccccc1 35.5 µM, O=c1[nH]c(=O)n(Cc2ccccc2)c2nc(-c3ccco3)cc(C(F)(F)F)c12 31.6 µM, COCCN1C=C(C(=O)OC)C(c2cc(Br)c(OC)c(OC)c2)C(C(=O)OC)=C1 35.5 µM, Nc1nc2nc(-c3cccs3)cc(C(F)(F)F)n2n1 28.2 µM, COc1ccc(-c2cc(C(F)(F)F)n3nc(N)nc3n2)cc1 35.5 µM, COCCn1c(=O)[nH]c(=O)c2c(C(F)(F)F)cc(-c3cccs3)nc21 28.2 µM, C=CCn1c(=O)c(C#N)cc2c(=O)n3ccccc3nc21 35.5 µM, c1ccc2c(c1)NC1(CCCC1)n1c-2nc2ccccc21 31.6 µM, COc1cccc(C2CN(c3ccc(F)cc3F)N=C2c2cccs2)c1OC (stereo not drawn) 39.8 µM, CCCC1(C)Nc2ccccc2-c2nc3ccccc3n21 (stereo not drawn) 31.6 µM, Cc1cc(=O)oc2c(CN3CCN(C)CC3)c(O)c(Cl)cc12 35.5 µM, CCOC(=O)C1=CN(C)C=C(C(=O)OCC)C1c1ccsc1 31.6 µM, COc1ccc2c(c1)c1ncn(Cc3ccco3)c(=O)c1n2C 35.5 µM, Fc1ccc(C2CC(c3cccs3)=NN2c2ccccc2)cc1 (stereo not drawn) 31.6 µM, CCCn1c(=O)[nH]c(=O)c2c(C(=O)OCC)cc(-c3cccs3)nc21 35.5 µM, CCCn1c(=O)c2c(C(=O)OCC)cc(-c3ccco3)nc2n(CCC)c1=O 35.5 µM, Fc1ccc(N2N=C(c3cccs3)CC2c2ccccc2)cc1 (stereo not drawn) 31.6 µM, COC(=O)c1nc2nc(-c3cccs3)cc(C(F)(F)F)n2n1 35.5 µM, CCCCCCc1cc2cc(C(N)=O)c(=N)oc2cc1O 31.6 µM, O=c1c(-c2nnc(SCc3ccc(Cl)cc3)o2)cccn1Cc1ccccc1 39.8 µM, COc1ccccc1C1CN(c2ccccc2)N=C1c1cccs1 (stereo not drawn) 39.8 µM, CN(C)C(=O)COc1ccc2cc(-c3ccccc3)c(=O)oc2c1 35.5 µM, COc1ccc2cc(/C=N/NC(=O)CN(c3ccccc3)S(=O)(=O)c3ccccc3)c(Cl)nc2c1 35.5 µM, CCCCn1c(=O)[nH]c(=O)c2c(C(=O)OCC)cc(-c3cccs3)nc21 35.5 µM, Cc1cc(=O)oc2c(CN3CCCCC3)c(O)c(Cl)cc12 31.6 µM, Cc1cc(N2CCOCC2)nc2ccc(NC(=O)CCC(=O)N3CCCCC3)cc12 35.5 µM, COc1ccc(-c2cc(=Nc3c(C)n(C)n(-c4ccccc4)c3=O)c3ccccc3o2)cc1 35.5 µM, N#Cc1cc2c(=O)n3ccccc3nc2n(CCCN2CCOCC2)c1=O 35.5 µM, Cc1cc(N2CCOCC2)nc2ccc(NC(=O)CCC(=O)N3CCCC(C)C3)cc12 (stereo not drawn) 39.8 µM, Cc1cc(=O)oc2c(CN3CCC(C)CC3)c(O)c(Cl)cc12 35.5 µM, Fc1ccccc1N1CC(c2ccccc2)C(c2cccs2)=N1 (stereo not drawn) 35.5 µM, CCCOc1ccc(C2C(C(=O)OC)=CN(CCOC)C=C2C(=O)OC)cc1 35.5 µM, Cc1nc2cc3ccccc3cc2c(=O)[nH]1 25.1 µM, COCCCNC(=O)c1c(N)n(-c2cccc(S(N)(=O)=O)c2)c2nc3ccccc3nc12 35.5 µM, CCCCC1(C)Nc2ccccc2-c2nc3ccccc3n21 (stereo not drawn) 35.5 µM, Oc1ccc(N=Cc2ccc(-c3cccs3)s2)cc1 31.6 µM, Nc1nc2nc(-c3ccc(F)cc3)cc(C(F)(F)F)n2n1 25.1 µM, CCCOc1ccc2cc(-c3ccccn3)c(=O)oc2c1 39.8 µM, CCOC(=O)c1nc2nc(-c3cccs3)cc(C(F)(F)F)n2n1 14.1 µM, CN(C)CCNC(=O)c1cc2c(s1)-c1ccccc1OC2 6.31 µM, O=C(NCc1cccs1)c1cc2c(s1)-c1ccccc1OC2 39.8 µM, COC(=O)c1ccc(-c2ncc(-c3cccc4ccccc34)o2)cc1 28.2 µM, Cc1cc(-c2ccc(C(=O)O)s2)cnc1N 28.2 µM
